Shown are actives, neighbours in structure and some others; about 3.4% of the full set was active somewhere.
GPR151 ag = activates the human receptor GPR151 | Q8TDV0 | PathHunter beta-arrestin GPR151 cells, luminescence | activation, % at 11.2 µM | hit rate 1% among 650,000; in the data active means activation above about 4.9%
TEAD-YAP inh = TEAD-YAP interaction inhibition | AID 1259422 | HEK-TIYL cells, TEAD-Gal4/YAP UAS-luciferase luminescence | hit rate 1.4% among 640,000 | inhibition, % at 9.12 µM; in the data active means inhibition above about 32%
MITF primary = blocks human microphthalmia-associated transcription factor; O75030; AlphaScreen MITF homodimerization, bead proximity signal; AID 1259374; inhibition, % at 2.6 µM; hit rate 0.91% among 650,000; in the data active means inhibition above about 50%
FBW7 act = human FBW7 E3 ligase activation, primary screen | Q969H0 | AlphaScreen FBW7–phospho-cyclin E peptide binding, activator screen | normalized activity (activation), % at 26.1 µM | hit rate 0.13% among 650,000; in the data active means normalized activity above about 1.9%;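 further: purified mutant Fbw7 with reduced substrate affinity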
A number is an active result; – = inactive.

SMILES	GPR151 ag	TEAD-YAP inh	MITF primary	FBW7 act
COCc1cc(CN2CCN(CCc3ccccc3)C(CCO)C2)ccc1OC (configuration not stated)	–	–	–	–
OCCC1CN(CCCn2cccn2)CCN1Cc1ccc(F)c(F)c1 (configuration not stated)	–	–	–	–
COc1ccc(OC)c(C2/C(=C(\O)c3ccc(C)cc3)C(=O)C(=O)N2c2nc3ccccc3s2)c1 (configuration not stated)	–	–	–	–
COc1cc(C(=O)Nc2ccc3c4c(cccc24)CC3)cc(OC)c1OC	–	53	–	–
Cc1cccc(C)c1OCC(=O)N/N=C/c1cn(C)c2ccccc12	–	51	–	–
Cc1cnc(Nc2ncccn2)nc1Nc1ccc(N2CCOCC2)cc1	–	–	–	–
Cc1ccc2nc(-c3cc4ccccc4oc3=O)cn2c1	–	–	–	–
COCCN(CC(=O)NC1CCCCC1)C(=O)/C=C/C(=O)c1ccc(OC)cc1O	–	49	–	–
C[Si](C)(C)c1nnn(-c2ccc(Nc3nccc(-c4cccc(NS(C)(=O)=O)c4)n3)cc2)c1N1CCOCC1	–	32.7	–	–
COc1ccc(C2=C/C(=C/c3ccco3)C(=O)O2)cc1OC	–	–	74	–
c1ccc(CN2CCC(Nc3nc(Nc4ccc(-n5ccnc5)cc4)nc4c3ncn4-c3ccsc3)CC2)cc1	–	42	–	–
O=C1CCCN1CCCNc1nc(Nc2ccccn2)nc2c1ncn2-c1ccsc1	–	53	–	–
O=C(Nc1sccc1C(=O)Nc1cccc([N+](=O)[O-])c1)c1ccco1	–	39	–	–
Cc1nc2ccccc2n1CC(O)COc1ccc2ccccc2c1Br (configuration not stated)	–	45	–	–
Cc1ccc2[nH]c3nc(N/N=C/c4ccc(O)cc4O)nnc3c2c1	–	63.3	–	–
O=C(NN1C(=O)CCC1=O)c1ccccc1O	–	47.0	–	–
Cc1ccc(-c2cccc3cnc(Nc4cccc(C(=O)NC5CC5)c4)nc23)cn1	–	33	–	–
COc1cc(Nc2nc(-c3ccc(C(N)=O)cc3)nc3c2ncn3-c2ccsc2)cc(OC)c1OC	–	54	–	–
COc1ccc([N+](=O)[O-])cc1NC(=O)COc1ccc(Br)cc1C	–	84.3	–	–
COc1ccc(N(CCCN2C(=O)c3cccc4cccc(c34)C2=O)C(=O)c2cc(Cl)cc(Cl)c2)cc1	–	–	–	–
Cc1ccccc1CN1C(=O)CSc2ccc(C(=O)N3CCN(c4ccccn4)CC3)cc21	–	44.9	–	–
O=C(CSc1nnc(-c2ccccc2)n1-n1cccc1)Nc1nccs1	–	37.8	–	–
COc1ccc(C2C(C#N)=C(N)Oc3n[nH]c(C)c32)c(OC)c1OC (configuration not stated)	–	–	–	–
CCCNC(=O)CSc1nc(-c2ccco2)cc(C(F)(F)F)n1	–	–	–	–
O=C(CN(Cc1ccc(F)cc1)S(=O)(=O)c1ccc(Cl)cc1)N1CCCC1	–	–	–	–
SMILES	GPR151 ag	TEAD-YAP inh	MITF primary	FBW7 act
COCCNc1nccn2c(-c3ccccc3CO)cnc12	–	–	–	–
CCS(=O)(=O)c1ncc(Cl)c(C(=O)Nc2ccc(OC)c(Cl)c2)n1	–	50	–	–
O=C(CSc1nc2ccccc2n1CC(=O)N1CCc2ccccc21)N1CCOCC1	–	–	–	–
S=c1[nH]nc(-c2ccc(Cl)cc2)n1-c1ccccc1	–	–	–	–
N#Cc1cnc(SCc2cc(=O)n3ccccc3n2)nc1N	–	–	–	16
Cc1cc(NC(=O)Cn2nc(C(=O)N3CCOCC3)cc2C)c2ccccc2n1	–	–	–	–
Cc1ccccc1NC(=O)CC(C)S(=O)(=O)c1cc2c(cc1C)NC(=O)CO2 (configuration not stated)	–	–	–	–
CC(C)c1ccc(N(CC(=O)O)S(=O)(=O)c2ccc3[nH]c(=O)c(=O)[nH]c3c2)cc1	–	–	–	–
Cc1ccncc1-c1ncn(-c2ccc(Nc3nccc(-c4cc(F)cc(N5CCOCC5)c4)n3)cc2)n1	–	–	–	–
COC(=O)c1ccc(-n2c(C)cc(C(=O)COC(=O)c3ccccc3C=O)c2C)cc1	–	–	–	–
Cc1ncn(-c2ccc(Nc3nccc(-c4cc(F)cc(-c5cn[nH]c5C)c4)n3)cc2)n1	–	37.0	–	–
COc1cccc(-c2nn(C)c3sc(C(=O)N4CCN(c5ccccn5)CC4)cc23)c1	–	35	–	–
Clc1ccc(N2CCN(Cc3c[nH]c4ncccc34)CC2)cc1	–	–	–	–
Cc1cc(=O)c2cc([N+](=O)[O-])ccc2[nH]1	–	–	–	–
Oc1c(C(c2ccncc2)N2CCCCC2)ccc2cccnc12 (configuration not stated)	–	–	72.3	–
CCOC(=O)c1c(C)n(C(=O)c2ccco2)c(=O)n1C(=O)c1ccco1	–	–	–	–
Cc1ccc2nc(SCC(=O)N3CC(=O)Nc4ccccc43)c(C#N)cc2c1	–	49.1	–	–
COC(=O)c1ccc(CSc2nc(C)[nH]c2[N+](=O)[O-])o1	–	–	–	–
CCOc1cc(C#N)c(NC(=O)c2cccs2)cc1OCC	–	48	–	–
O=C1CCCC2=C1C(c1cccc(Cl)c1)Nc1ccc(C(=O)c3ccccc3)cc1N2 (configuration not stated)	–	70	–	–
O=S(=O)(NCC1CCCO1)c1ccc(NS(=O)(=O)c2ccc(F)cc2)cc1 (configuration not stated)	–	–	–	–
CCSCCOC(=O)C1=C(C)NC2=C(C(=O)CCC2)C1c1ccc(C(=O)OC)cc1 (configuration not stated)	–	–	–	–
Cc1ccc(-n2c(SCC(=O)NCc3ccccc3)nc3n[nH]c(C)c3c2=N)cc1Cl	–	–	–	–
COc1cccc(C(=O)Nc2ccc3scnc3c2)c1	–	63	–	–
Cc1nc(Nc2cccc(N(C)C)c2)nc(Nc2cccc(N(C)C)c2)c1[N+](=O)[O-]	–	–	–	–
SMILES	GPR151 ag	TEAD-YAP inh	MITF primary	FBW7 act
CC(C)(C)c1ccc(OCC(=O)Nc2nccs2)cc1	–	74	–	–
Cc1cc(C)cc(OCCc2c(C)n[nH]c2C)c1	–	–	–	–
COc1ccc([N+](=O)[O-])cc1C1NN=C(c2ccccc2)S1 (configuration not stated)	–	–	–	–
COc1cccc(/C=N/NC(=S)Nc2cccc(F)c2)c1O	–	40	58	–
CCCCc1ccc(N/C(N)=N/c2nc(C)cc(C)n2)cc1	–	54	–	–
c1cc(-n2cnc3c(NC4CC4)nc(N4CCOCC4)nc32)cs1	–	56	–	–
Cc1ccc(NC(=O)c2ccc(Cl)cc2Cl)nc1	–	35	–	–
COc1cccc(NS(=O)(=O)c2ccc(OC)c(Cl)c2Cl)c1	–	–	–	–

Bioassay records from PubChem BioAssay.
